Results on 21 compounds are retold here after ChEMBL document CHEMBL3988442, “University of Dundee, Small-Polar-MMV Screening Library” (2021).

The structures appear in SMILES notation.

The assay has as its target AMP-activated protein kinase, AMPK (Homo sapiens) (UniProt P54646+O43741+P54619+Q9UGJ0+Q9Y478+Q13131+Q9UGI9). Nature of the assay: AMP-dependent Kinase enzyme assay. An in vitro enzyme assay that detects ADP turnover that is directly proportional to AMPK activity. This uses naive AMPK that is activated during the assay with MK-8722. Type of assay: functional. The following applies: 30 µM. Also noted: scale not given: direction of the effect not stated beside the values.
Consider `Cc1nc(CN2CCCC2Cn2ccnc2C(C)C)nc2ccccc12` (stereo unspecified), for which the Percent Effect is -10.6%.
As to `O=C1NCCCCC1NC(=O)N1CCCc2ccccc21` (stereo unspecified), the Percent Effect was -0.938%.
Turning to `CCC[C@@H]1CN(c2cncc(C(=O)N3CCOCC3)n2)C[C@H]1N(C)C`, the Percent Effect was 14.3%.
With `CN(CCCc1cnn(C)c1)Cc1cc2n(n1)CCCNC2`, the Percent Effect was -0.861%.
`CN1CCC(NC(=O)c2cc(Cl)cc(Br)c2O)C1=O` (stereo unspecified): the Percent Effect came out at 12.7%.
Take `OC1CCN(C2CCN(c3ccc(Cn4ccnc4)cn3)CC2)CC1`: the Percent Effect is -3.24%.
The figure for `CC(C)c1nnc2n1CCN(Cc1cc(Cl)c3c(c1)OCCO3)C2` is 11.8%.
In the case of `CC(C(=O)NCC(C)(C)c1ccc(Br)cc1)n1cncn1` (stereo unspecified), the Percent Effect turned out to be 0.177%.
Consider `O=C(NCC(=O)N1CCN(c2ccccc2)CC1)c1sccc1C1CC1`, for which the Percent Effect is -5.62%.
For `COCCCNC(=O)Nc1c(C)cccc1C(C)C`, the Percent Effect came out at 7.47%.
The figure for `NC(=O)c1ccnc(N2CCCC(CO)(Cc3ccc(F)cc3)C2)c1` (stereo unspecified) is 16.1%.
With `Nc1ncnc2nc(C3CCCCN3)ccc12` (stereo unspecified), the Percent Effect came out at 15.5%.
As for `CC(C)NC(=O)c1nc(Cn2c(C(F)(F)F)nc3ccccc32)no1`, the Percent Effect stood at 6.13%.
Consider `O=C(NCC[S+]([O-])c1ccccc1)c1ccc2[nH]c(=O)[nH]c2c1` (stereo unspecified), for which the Percent Effect was 6.24%.
Turning to `Cc1cc(N2CCCC(N(C)C)C2)n2nccc2n1` (stereo unspecified), the Percent Effect was determined as 1.81%.
In the case of `Cc1cn[nH]c1C1COCCN1Cc1ccsc1` (stereo unspecified) it was 14.3%; in that of `CCN(CCOC)C(=O)c1cc(COc2ccc3c(c2)CCCC3)on1`, 0.118%; in that of `CNC(=O)c1ccnc(CC2COc3c(cccc3OC)C2)c1` (stereo unspecified), 7.88%.
Turning to `Oc1cc(C2CCCCN2Cc2cccs2)nc(-c2ccncc2)n1` (stereo unspecified), the Percent Effect is 1.11%.
As to `CCc1ccc(CCn2cnc(C#N)n2)cc1`, the Percent Effect was -0.907%.
As to `COC(=O)c1cc2n(n1)CCN(C(=O)c1csc(CN(C)C)n1)C2`, the Percent Effect worked out at 1.89%.
